Assay results as given in PubChem BioAssay (EPA / NIEHS).
Results filed as inconclusive are left out. Activity calls are given as the source filed them. The calls were made as follows, unless noted: active = hit-call score of the fitted dose curve at least 0.9, where 1 is the maximum; inactive = score below 0.9.

Key:
[1] = read-out: Monokine induced gamma interferon (MIG), CXCL9 (gene 4283); assay: BSK_3C_MIG: BioMAP Diversity Plus: 3C Assay for Monokine induced gamma interferon (MIG) Biomarker Activity (AID 2283021); settings: primary human endothelial cells (HUVEC); actives raise or lower the signal;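 as to AC50: MIG protein level measured by immunoassay in the treated endothelial cultures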
Method in brief: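 Endothelial primary cells (human umbilical vein) are dosed with test chemical in the 3C system. MIG levels are measured by ELISA at 24 h and fitted in both directions relative to DMSO.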

[2] = BSK_3C_SRB: Viability Assessment in the BioMAP Diversity Plus: 3C Assay (AID 2283023); settings: primary human endothelial cells (HUVEC);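 also: fitted both ways against DMSO so a hit may be signal rise or drop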
Method in brief: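 Cytotoxicity readout in parallel HUVEC 3C cultures: after 24 h compound exposure, cells fixed with 10% TCA, stained with 0.1% SRB and read at 560 nm. Gain or loss relative to DMSO fitted.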

[3] = read-out: Matrix Metallopeptidase 1 (MMP1), MMP1 (gene 4312); assay: BSK_BE3C_MMP1: BioMAP Diversity Plus: BE3C Assay for Matrix Metallopeptidase 1 (MMP1) Biomarker Activity (AID 2283024); settings: primary human bronchial epithelial cells; actives raise or lower the signal
Method in brief: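 MMP1 signal, measured by ELISA after a 24 h chemical exposure of human primary bronchial epithelial cells, is analysed with bidirectional fitting using DMSO as negative control.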

[4] = BSK_3C_Vis: BioMAP Diversity Plus: 3C Assay for Morphology Visualization (AID 2283025); settings: primary human endothelial cells (HUVEC);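 also: fitted both ways so gain or loss versus DMSO counts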
Method in brief: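 Morphology read by light microscopy serves as a background control for the multiplexed 3C assay in human umbilical vein endothelial cells, taken 24 h after dosing, with DMSO as the negative control and bidirectional curve fitting.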

[5] = read-out: Pselectin, SELP (gene 6403); assay: BSK_4H_Pselectin: BioMAP Diversity Plus: 4H Assay for Pselectin Biomarker Activity (AID 2283026); settings: primary human endothelial cells (HUVEC); actives raise or lower the signal
Method in brief: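 Endothelial primary cells (human umbilical vein) are dosed, incubated 24 h, and assayed for surface P-selectin by ELISA; responses in either direction are fitted relative to the DMSO negative control.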

[6] = read-out: Thrombomodulin, THBD (gene 7056); assay: BSK_3C_Thrombomodulin: BioMAP Diversity Plus: 3C Assay for Thrombomodulin Biomarker Activity (AID 2283029); settings: primary human endothelial cells (HUVEC); actives raise or lower the signal
Method in brief: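 Endothelial cells from umbilical vein are dosed with test chemical and incubated 24 h. Thrombomodulin is then quantified by ELISA, with DMSO serving as negative control and activity baseline.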

[7] = read-out: Vascular endothelial growth factor receptor 2 (Homo sapiens) (UniProt P35968); assay: BSK_4H_VEGFRII: BioMAP Diversity Plus: 4H Assay for Vascular endothelial growth factor receptor 2 (VEGFR2) Biomarker Activity (AID 2283031); settings: primary human endothelial cells (HUVEC); actives raise or lower the signal;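 as to AC50: cell-surface VEGFR2 protein level quantified by ELISA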
Method in brief: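 Measured by ELISA after 24 h of compound treatment: VEGFR2 on primary human umbilical vein endothelial cells, fitted in both directions relative to DMSO. Parallel cultures received SRB staining (560 nm) for overt cytotoxicity.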

[8] = read-out: Human Leukocyte Antigen - DR isotype (HLADR), HLA-DRA (gene 3122); assay: BSK_BE3C_HLADR: BioMAP Diversity Plus: BE3C Assay for Human Leukocyte Antigen - DR isotype (HLADR) Biomarker Activity (AID 2283032); settings: primary human bronchial epithelial cells; actives raise or lower the signal
Method in brief: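 Chemicals are dosed onto BE3C bronchial epithelial cultures of human origin and left 24 h. HLA-DR is then measured by ELISA, and the endpoint is fitted in both directions using DMSO as the activity baseline.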

[9] = read-out: Vascular cell adhesion molecule 1 (VCAM1), VCAM1 (gene 7412); assay: BSK_4H_VCAM1: BioMAP Diversity Plus: 4H Assay for Vascular cell adhesion molecule 1 (VCAM1) Biomarker Activity (AID 2283033); settings: primary human endothelial cells (HUVEC); actives raise or lower the signal
Method in brief: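 Chemicals are added to primary human umbilical vein endothelial cells. After 24 h, VCAM-1 levels are measured by ELISA. Values come from bidirectional fitting referenced to DMSO.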

[10] = read-out: Interferon-gamma inducible Protein 10 (IP10), CXCL10 (gene 3627); assay: BSK_BE3C_IP10: BioMAP Diversity Plus: BE3C Assay for Interferon-gamma inducible Protein 10 (IP10) Biomarker Activity (AID 2283034); settings: primary human bronchial epithelial cells; actives raise or lower the signal
Method in brief: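 IP-10 quantified by ELISA serves as the endpoint. Cells: primary human bronchial epithelium, read 24 h after compound addition. Activity is derived by bidirectional fitting with DMSO as negative control.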

[11] = read-out: Monokine induced gamma interferon (MIG), CXCL9 (gene 4283); assay: BSK_BE3C_MIG: BioMAP Diversity Plus: BE3C Assay for Monokine induced gamma interferon (MIG) Biomarker Activity (AID 2283035); settings: primary human bronchial epithelial cells; actives raise or lower the signal
Method in brief: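 Dose cells (human primary bronchial epithelial), incubate 24 h, quantify MIG by ELISA, then fit concentration–response in both directions relative to DMSO control.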

[12] = read-out: Transforming growth factor beta 1 (TGFb1), TGFB1 (gene 7040); assay: BSK_BE3C_TGFb1: BioMAP Diversity Plus: BE3C Assay for Transforming growth factor beta 1 (TGFb1) Biomarker Activity (AID 2283036); settings: primary human bronchial epithelial cells; actives raise or lower the signal
Method in brief: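 Bronchial epithelial primary cells are treated with test chemical, then TGF-b1 is quantified by ELISA after 24 hours. Values derive from bidirectional fitting against DMSO, with cytotoxicity checked by SRB staining in parallel cultures.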

[13] = read-out: urokinase plasminogen activator (uPA), PLAU (gene 5328); assay: BSK_BE3C_uPA: BioMAP Diversity Plus: BE3C Assay for urokinase plasminogen activator (uPA) Biomarker Activity (AID 2283038); settings: primary human bronchial epithelial cells; actives raise or lower the signal
Method in brief: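 ELISA for uPA on human primary bronchial epithelial cultures 24 h post-treatment, gain or loss against DMSO. Parallel SRB staining (0.1% after 10% TCA fixation, 560 nm) assessed overt cytotoxicity.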

[14] = read-out: Urokinase-type plasminogen activator receptor (uPAR), PLAUR (gene 5329); assay: BSK_BE3C_uPAR: BioMAP Diversity Plus: BE3C Assay for Urokinase-type plasminogen activator receptor (uPAR) Biomarker Activity (AID 2283039); settings: primary human bronchial epithelial cells; actives raise or lower the signal
Method in brief: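 Steps: dose human primary bronchial epithelial cells, incubate 24 h, measure uPAR by ELISA, then fit gain- or loss-of-signal response bidirectionally relative to DMSO.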

[15] = read-out: Interleukin-6 (IL6), IL6 (gene 3569); assay: BSK_CASM3C_IL6: BioMAP Diversity Plus: CASM3C Assay for Interleukin-6 (IL6) Biomarker Activity for (AID 2283040); settings: primary human coronary artery smooth muscle cells; actives raise or lower the signal
[16] = BSK_4H_SRB: Viability Assessment in the BioMAP Diversity Plus: 4H Assay (AID 2283027); settings: primary human endothelial cells (HUVEC);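 also: cells exposed to compound for 24 h before staining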;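 as to AC50: curves fitted both ways versus DMSO so AC50 may be loss or gain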
Method in brief: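 HUVEC, 24 h post-dose; 10% TCA fix, 0.1% SRB stain, A560 nm. Total protein = overt cytotoxicity, parallel to biomarker read. Bidirectional fit vs DMSO baseline.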

[17] = biological target: human Vitamin D Receptor (VDR), VDR (gene 7421) (UniProt P11473); assay: ATG_VDR_TRANS: Attagene TRANS-FACTORIAL HepG2 Assay for human Vitamin D Receptor (VDR) (AID 2283022; active = hit-call score of the fitted dose curve at least 0.9, where 1 is the maximum)
Chain of human Vitamin D Receptor (VDR), VDR (gene 7421) (P11473 whole entry, looked up, the tested form may be a part): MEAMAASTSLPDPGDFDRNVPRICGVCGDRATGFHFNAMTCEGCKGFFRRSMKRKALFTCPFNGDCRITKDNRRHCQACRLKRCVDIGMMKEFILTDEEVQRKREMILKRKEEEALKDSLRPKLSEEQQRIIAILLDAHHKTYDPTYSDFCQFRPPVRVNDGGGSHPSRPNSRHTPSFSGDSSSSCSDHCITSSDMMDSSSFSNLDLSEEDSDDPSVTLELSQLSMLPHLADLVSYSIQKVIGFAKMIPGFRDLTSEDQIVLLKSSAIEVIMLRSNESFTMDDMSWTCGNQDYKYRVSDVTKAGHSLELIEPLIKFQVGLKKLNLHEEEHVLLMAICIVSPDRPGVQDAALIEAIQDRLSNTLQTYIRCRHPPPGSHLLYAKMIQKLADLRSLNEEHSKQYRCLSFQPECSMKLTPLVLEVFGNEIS
Method in brief: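 Transactivation by an exogenous VDR-Gal4 chimera in transiently transfected HepG2 cells was measured as reporter transcript level 24 hours after chemical treatment. RT-PCR products were analysed by capillary electrophoresis and fitted in the positive direction relative to DMSO.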

[18] = read-out: Urokinase-type plasminogen activator receptor (uPAR), PLAUR (gene 5329); assay: BSK_4H_uPAR: BioMAP Diversity Plus: 4H Assay for Urokinase-type plasminogen activator receptor (uPAR) Biomarker Activity (AID 2283030); settings: primary human endothelial cells (HUVEC); actives raise or lower the signal
Method in brief: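 uPAR level read by ELISA on HUVEC cultures (BioMAP 4H) 24 h post-dosing, analyzed for gain or loss relative to DMSO. Parallel SRB staining assessed overt cytotoxicity.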

[19] = read-out: Plasminogen activator inhibitor-1 (PAI1), SERPINE1 (gene 5054); assay: BSK_BE3C_PAI1: BioMAP Diversity Plus: BE3C Assay for Plasminogen activator inhibitor-1 (PAI1) Biomarker Activity (AID 2283037); settings: primary human bronchial epithelial cells; actives raise or lower the signal
Method in brief: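 Values derive from bidirectional fitting against DMSO baseline of PAI-1 levels, measured by ELISA in human bronchial epithelial cells 24 h after compound addition.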

[20] = BSK_BE3C_SRB: Viability Assessment in the BioMAP Diversity Plus: BE3C Assay (AID 2283028); settings: primary human bronchial epithelial cells
Method in brief: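 Cytotoxicity read-out: SRB (0.1%) staining of TCA-fixed (10%) human lung bronchial epithelial cells, absorbance 560 nm, 24 h post-dosing. Curves fitted both directions relative to DMSO.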

Measured: AC50

CC(=O)Nc1ccc(C(=O)CCl)cc1
active: [1] 10.9 µM | [2] 9.52 µM | [3] 13.2 µM | [4] 4.8 µM | [5] 4.79 µM | [7] 9.38 µM | [8] 15.1 µM | [9] 6.74 µM | [10] 25.6 µM | [11] 33.3 µM | [14] 31.7 µM | [15] 10.6 µM
inactive: [6] | [12] | [13]

CC1(C)C2=CCCC(C)(C)[C@]23CC[C@H]1C3
active: [2] 30.4 µM | [4] 37.4 µM | [5] 20 µM | [8] 20 µM | [10] 20 µM | [12] 20 µM | [15] 30.2 µM
not listed: [3] | [17] | [18] | [19] | [20]
inactive: all other assays above

C=C(C)[C@H]1CC=C(C)C(=O)C1
not listed: [16] | [19] | [20]
inactive: all other assays above

O=C1OC[C@H](Cc2cccc(O)c2)[C@H]1Cc1cccc(O)c1
not listed: [3] | [16] | [19] | [20]
inactive: all other assays above

C=CC(C)(O)CCC=C(C)C (configuration not stated)
not listed: [3] | [4] | [12] | [16] | [19] | [20]
inactive: all other assays above

O=C1OC2(c3ccccc31)c1ccc(O)c(Br)c1Oc1c2ccc(O)c1Br
active: [4] 37.5 µM | [5] 20 µM | [6] 20 µM | [7] 13.7 µM | [8] 10.3 µM | [9] 20 µM | [12] 3.97 µM
not listed: [3] | [16] | [18] | [19] | [20]
inactive: all other assays above

c1ccc(Oc2ccccc2)cc1
active: [2] 30 µM | [4] 37.8 µM | [5] 30.8 µM | [16] 31.3 µM | [9] 28.8 µM
not listed: [3] | [18] | [20]
inactive: all other assays above

C=C(C)C(=O)OCCOCCOCCOCCOC(=O)C(=C)C
not listed: [16] | [17] | [18] | [20]
inactive: all other assays above

CN(C)C(=O)Nc1ccc(Oc2ccc(Cl)cc2)cc1
active: [12] 3.97 µM | [15] 0.0427 µM
not listed: [3] | [16] | [18] | [19] | [20]
inactive: all other assays above

CN(C)C(=S)SC(=S)N(C)C
active: [2] 19.9 µM | [4] 39.2 µM | [8] 13.7 µM | [9] 26.9 µM | [10] 34.7 µM | [11] 34.9 µM | [13] 19.9 µM | [14] 31.7 µM
not listed: [3] | [16]
inactive: all other assays above

CN(c1nccc(=O)[nH]1)C1CCN(c2nc3ccccc3n2Cc2ccc(F)cc2)CC1
active: [5] 0.00777 µM | [9] 0.0185 µM
not listed: [3] | [16] | [18] | [19] | [20]
inactive: all other assays above

CCCCN(CCCC)C(=O)N(CCCC)CCCC
inactive: [6]
active: [1] 12.5 µM | [2] 7.99 µM | [4] 2.98 µM | [5] 12.2 µM | [16] 8.59 µM | [7] 23.7 µM | [8] 12.5 µM | [9] 23.7 µM | [10] 9.08 µM | [11] 20 µM | [12] 5.38 µM | [13] 9.69 µM | [14] 7.37 µM | [15] 20 µM

c1ccc2cc(Nc3ccc(Nc4ccc5ccccc5c4)cc3)ccc2c1
active: [4] 8.8 µM
not listed: [3] | [16] | [17] | [18] | [19] | [20]
inactive: all other assays above

COc1ccc(CCN2CCC(Nc3nc4ccccc4n3Cc3ccc(F)cc3)CC2)cc1
active: [2] 2.41 µM | [4] 0.743 µM | [18] 0.992 µM | [8] 7.88 µM | [9] 0.0041 µM
not listed: [16] | [17] | [19] | [20]
inactive: all other assays above

CCCCCCCCCCCCCCCC(=O)OC/C=C(C)/C=C/C=C(C)/C=C/C1=C(C)CCCC1(C)C
active: [2] 29.5 µM | [4] 38.9 µM | [6] 20 µM
not listed: [3] | [16] | [17] | [18] | [19] | [20]
inactive: all other assays above
